High-throughput results as filed in PubChem.
ELG1 DNA repair – qHTS screen for small molecules that inhibit ELG1-dependent DNA repair in human embryonic kidney (HEK293T) cells expressing luciferase-tagged ELG1; HEK293T ELG1-luciferase reporter, luminescence, 16 h; DNA damage induced by 5-fluorouridine; Potency, µM (highest dose often 46.1 µM), most hits filed as inhibitors; actives 2.3% (n = 330,000); note: nearly all actives have a fitted effect of over 55% in size
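Step one: seed 2,000 cells per well. Step two: pin-transfer compound or DMSO alongside 5-fluorouridine. Step three: incubate 16 hr, 37 °C, 5% CO2. Step four: add ONE-Glo, wait 30 min, read luminescence.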
IL-1B inflam inh – qHTS for Inhibitors of Inflammasome Signaling: IL-1-beta AlphaLISA Primary Screen | activity change, % at 57.5 µM | AID 743279, 2014 | THP-1 LPS/ATP IL-1B secretion, AlphaLISA, 16 h; stronger effect = lower value | actives 4.7% (n = 360,000); in the data active = activity change below about -50%; inconclusive = mostly about -30% to -49%
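Secreted IL-1B measured by AlphaLISA bead assay after 16 h compound exposure of THP-1 cells; compounds (final up to 57.5 uM) added 1 h before LPS (250 ng/mL) and ATP (1.25 mM) stimulation; lower signal means less secretion.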
Gal4-VP16 FLuc – VP16 counterscreen qHTS for inhibitors of ROR gamma transcriptional activity. Potency, µM (series often up to 53.6 µM), usual class: inhibitors. actives 3.5% (n = 310,000). Drosophila S2 Gal4-VP16 UAS-luciferase, luminescence, 20 h;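 note: Gal4-VP16 expression switched on by copper sulfate through the metallothionein promoter; nearly all actives have a fitted effect of over 50% in size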
DT40 TDP1 CPT – qHTS for Inhibitors of human tyrosyl-DNA phosphodiesterase 1 (TDP1): qHTS in cells in presence of CPT; chicken DT40 Tdp1-/-;hTDP1 cells + 20 nM CPT, ATP luminescence, 48 h; Potency, µM (doses to about 46.2 µM), hits mostly inhibitors; actives 12% (n = 420,000); note: nearly all actives have a fitted effect of over 55% in size
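Chicken DT40 Tdp1-/- cells stably complemented with human TDP1 were seeded at 400 cells/well in medium containing 20 nM camptothecin, exposed to pin-transferred compounds, and grown at 37 °C for at least 48 hr. Viability was read as ATP luminescence.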
DT40 TDP1 no CPT – qHTS for Inhibitors of human tyrosyl-DNA phosphodiesterase 1 (TDP1): qHTS in cells in absence of CPT; DT40 Tdp1-/- hTDP1 cells, no CPT, ATP luminescence, 48 h; Potency, µM (doses to about 46.2 µM), actives largely listed as inhibitors; actives 15% (n = 420,000); note: nearly all actives have a fitted effect of over 55% in size
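A cellular qHTS used chicken DT40 cells lacking endogenous Tdp1 but carrying stably transfected human TDP1. Compounds were applied without camptothecin, and cell growth kinetics were judged by ATP-dependent luminescence after ≥48 hr.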
RORg inh – qHTS for inhibitors of ROR gamma transcriptional activity; Nuclear receptor ROR-gamma (Mus musculus), P51450; Drosophila S2 Gal4-RORgamma UAS-luciferase reporter, 20 h; Potency, µM (titrated, usually from 53.6 µM), usual class: inhibitors; actives 5.4% (n = 310,000); AID 2551, 2010; note: nearly all actives have a fitted effect of over 60% in size
Target sequence (P51450 whole entry, looked up, the tested form may be a part): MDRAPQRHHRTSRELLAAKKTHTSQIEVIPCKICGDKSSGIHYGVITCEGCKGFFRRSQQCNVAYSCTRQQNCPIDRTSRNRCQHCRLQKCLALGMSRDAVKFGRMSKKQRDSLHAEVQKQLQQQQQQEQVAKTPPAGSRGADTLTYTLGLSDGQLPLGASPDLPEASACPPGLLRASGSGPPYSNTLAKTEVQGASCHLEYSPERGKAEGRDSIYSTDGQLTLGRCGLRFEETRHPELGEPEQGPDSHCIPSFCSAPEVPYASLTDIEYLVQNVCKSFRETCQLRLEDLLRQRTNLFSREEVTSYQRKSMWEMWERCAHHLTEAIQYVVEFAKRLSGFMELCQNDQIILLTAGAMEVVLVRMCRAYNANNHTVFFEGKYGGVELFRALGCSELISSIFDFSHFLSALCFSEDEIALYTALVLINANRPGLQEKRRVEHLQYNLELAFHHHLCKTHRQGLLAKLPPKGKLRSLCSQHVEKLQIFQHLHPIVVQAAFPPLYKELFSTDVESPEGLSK
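Luminescence from a UAS-regulated Photinus luciferase reporter in stably transfected Drosophila Schneider cells is measured; decreased signal marks ROR gamma inhibition. Fusion expression is induced by 700 uM copper sulfate for 20 hr.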
Hits are given with their value; – = inactive; ? = inconclusive; · = no result shown; [ ] = another dose, or the depositor's remark. Rows were chosen to be rich in hits. Some 21% of all compounds tested hit in one or more screens of this group. Unless noted, calls come from the whole dose curve; as a rule, active = well fitted curve in the direction sought with a large enough effect; inconclusive = small, poorly fitted or top-dose-only effect, or another doubt; inactive = no such curve, though single readings can be large; an effect the other way counts as inactive or inconclusive.

SMILES	ELG1 DNA repair	IL-1B inflam inh	Gal4-VP16 FLuc	DT40 TDP1 CPT	DT40 TDP1 no CPT	RORg inh
CCCNC(=O)C1(C)CCN(C(=O)COc2ccc(Cl)cc2Cl)C1 (configuration not stated)	·	–	·	–	–	·
CC(C)NC(=O)C1(C)CSCC(=O)N1Cc1cccc(F)c1 (configuration not stated)	·	–	·	–	–	·
CC1CCc2nn(CC(=O)NCc3ccc(F)cc3)cc2C1 (configuration not stated)	–	–	–	?	?	–
CN(C)Cc1nc2ccccc2c(=O)n1Cc1nc(-c2cccc([N+](=O)[O-])c2)cs1	–	–	–	18µM	6.5µM	–
O=C1CC(c2cccc(O)c2)c2cc3c(cc2N1)OCO3 (configuration not stated)	·	·	·	–	–	·
O=C(CSc1nnc(-c2cccnc2)n1Cc1ccco1)c1ccc2ccccc2c1	–	–	–	?	?	–
COc1ccc(OC)c(NC(=O)CCc2c(C)nn(-c3ccc(N4CCCC4)nn3)c2C)c1	·	·	·	21µM	15µM	·
COc1ccc(N2CCN(C(=O)CCc3c(C)nc4cc(-c5ccc(Cl)cc5)nn4c3C)CC2)cc1	·	·	·	–	–	·
CN(c1ncc(C(F)(F)F)cc1Cl)N1C(=O)c2cccc([N+](=O)[O-])c2C1=O	–	–	–	–	–	–
C/C(=N\NC(=O)CNC(=O)c1cccs1)c1ccc(Cl)c(Cl)c1	–	–	–	2.6µM	?	–
CC(C(=O)NCCCn1ccnc1)(c1ccccc1)c1ccccc1	?	–	–	14.6µM	18.4µM	–
O=c1c(O)c(-c2ccc(O)cc2)oc2cc(O)cc(O)c12	·	–	–	?	?	–
CCCn1c(=N)n(CCOc2ccc(OC)cc2)c2ccccc21	–	-58	–	16µM	18µM	–
COc1ccc(/C=C/C(=O)NC(=S)N2CCN(c3ccccn3)CC2)cc1OC	–	–	11.2µM	?	?	3.16µM
Cc1ccc2[nH]c(C(F)(F)F)cc(=O)c2c1	?	·	–	?	12µM	–
C=CC(=O)N=c1sc2ccccc2n1-c1ccccc1	–	-103.7	?	2.59µM	2.59µM	10µM
CC(NC(=O)c1ccc(Nc2nc3ccccc3n3nnnc23)cc1)c1ccccc1 (configuration not stated)	·	·	·	13µM	7.31µM	·
CCc1nnc2c(Nc3cc(OC)c(Cl)cc3OC)nc3ccccc3n12	·	·	·	?	–	·
Clc1cccc(Cl)c1C1Nc2cccc3cccc(c23)N1	?	–	4µM	?	?	0.71µM
CCN1CCN(c2ccc(S(=O)(=O)N3CCOCC3)cc2NC(=O)c2ccc(Cl)cc2Cl)CC1	–	–	·	?	21µM	·
CCOC(=O)c1sc(NC(=O)c2cc(-c3ccccc3C)nc3ccccc23)c(C#N)c1C	?	-83	8.9µM	9.2µM	7.3µM	8.9µM
CCCC(C)NC(=S)NC(=O)c1cc(S(=O)(=O)N2CCOCC2)ccc1C (configuration not stated)	?	–	?	21µM	13µM	?
CC(=O)c1cccc(NC(=S)NC(=O)c2ccccc2Cl)c1	–	–	–	–	–	13µM
CCCc1ccc2oc(C(=O)NCc3nnc(C)o3)c(C)c2c1	?	?	–	–	–	–
COc1ccccc1N1CCN(C(=O)CCC(=O)N2CCN(c3ccccc3OC)CC2)CC1	–	–	–	–	?	–
SMILES	ELG1 DNA repair	IL-1B inflam inh	Gal4-VP16 FLuc	DT40 TDP1 CPT	DT40 TDP1 no CPT	RORg inh
CC(C)C(NS(=O)(=O)c1ccccc1)C(=O)N1CCN(C(=O)c2ccco2)CC1 (configuration not stated)	–	–	–	–	–	–
Nc1nnc(-c2cc3ccccc3oc2=O)s1	?	–	·	–	?	–[0.365 µM]
CCOc1ccc(S(=O)(=O)NCCC(=O)NCc2cccnc2)cc1	–	–	·	–	–	·
CCOC(=O)[C@H]1[C@H]2COc3ccc(Cl)cc3[C@@H]2N2C(=O)CN(Cc3ccc(C)cc3)C(=O)[C@@]12C	?	?	·	18µM	16µM	·
S=C(NCCc1ccccc1)N/N=C/c1c(Cl)cccc1Cl	–	–	8.9µM	?	16µM	10µM
Nc1nc2ccccc2n1C(=O)c1ccccc1	?	–	5µM	?	18µM	0.63µM
Cc1cc(CNC(=O)c2cnn(-c3nccc(-c4cc(C)sc4C)n3)c2C2CC2)on1	·	·	·	16.4µM	?	·
COc1ccc(N2CCN(C(=O)CCC(=O)N3Cc4ccccc4Oc4ncccc43)CC2)cc1	–	–	–	–	?	–
O=c1[nH]cnc2c1ncn2C1CCC(CO)O1 (configuration not stated)	·	–	·	13µM	?	·
O=C(CCNC(=O)c1ccc(Br)cc1)Nc1ncccc1O	·	–	·	–	–	·
CN(c1ccccc1)S(=O)(=O)c1cc(C(=O)NCc2ccco2)ccc1Cl	·	?	·	–	?	·
Cc1cccc(Cn2c(=O)n(CCCC(=O)NCc3ccco3)c(=O)c3ccccc32)c1	?	?	–	9.2µM	21µM	–
O=C(/C=C\Nc1ccc2c(c1)OCO2)c1ccc(Cl)s1	?	–	–	–	–	–
c1ccc(Nc2ncnc3ccc(-c4ccoc4)cc23)cc1	·	·	–	?	?	–
COc1ccc(-c2c(C)nn3c(N4CCCCCC4)cc(C)nc23)cc1OC	11.6µM	-82.4	–	23.1µM	25.9µM	?
COc1ccc(OC)c(CNC(=O)C2CCN(S(=O)(=O)c3ccc4[nH]c(=O)oc4c3)CC2)c1	·	·	·	–	–	·
CC(=O)c1c(O)cc(C)n(-c2ccc(F)cc2)c1=O	–	–	–[10 µM]	–	–	–
C=CCCC/C=C(/C)C(OCc1ccc(OC)cc1)C(CC/C=C(\C)C(N)=O)OC (configuration not stated)	·	·	–[10 µM]	·	·	–[10 µM]
CNC(=O)c1ccccc1	·	·	–	·	·	–
CCOC(=O)c1c(NC(=O)Cc2ccccc2)sc2c1CC(C)(C)NC2(C)C	–	–	–	?	?	–
O=C(NC1=NCCS1)c1cc(-c2cccc(Br)c2)nc2ccccc12	?	?	?	–	?	7.1µM
